Experimental data reported in PubChem BioAssay (NCATS).
Results filed as inconclusive are left out. Calls of active or inactive are those of the source. Unless noted, the call rests on the fitted dose curve; in most records, active means well fitted curve in the direction sought with a large enough effect; inconclusive means small, poorly fitted or top-dose-only effect, or another doubt; inactive means no such curve, though single readings can be large; an effect the other way counts as inactive or inconclusive.

Key:
[1] = target: Peptidyl-prolyl cis-trans isomerase NIMA-interacting 1 (Homo sapiens) (UniProt Q13526); experiment: qHTS Validation Assay to Find Inhibitors of Pin1 (AID 504536; active means well fitted inhibition curve with a large enough effect in the polarisation, with a control signal flat, not every such curve was filed as active; the % refers to the polarisation)
Peptidyl-prolyl cis-trans isomerase NIMA-interacting 1 (Homo sapiens), sequence (Q13526 whole entry, looked up): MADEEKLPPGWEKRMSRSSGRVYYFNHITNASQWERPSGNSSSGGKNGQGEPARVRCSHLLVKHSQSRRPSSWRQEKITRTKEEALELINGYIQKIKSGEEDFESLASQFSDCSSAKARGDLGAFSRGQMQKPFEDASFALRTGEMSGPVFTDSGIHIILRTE
In short: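 Fluorescence polarization competition: compounds (titration) displace HiFluor-488-labeled Pin1-1b peptide from Pin1 (0.3 uM final) in pH 7.5 HEPES buffer with DTT, 10 min at room temperature; %Activity normalized to no-enzyme wells, curves fitted.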

[2] = target: Phosphoglycerate kinase, glycosomal (Trypanosoma brucei brucei) (UniProt P07378); experiment: qHTS Validation Assay to Find Inhibitors of Phosphoglycerate Kinase (AID 504547); further: potency means the concentration at half of the fitted maximal effect
Phosphoglycerate kinase, glycosomal (Trypanosoma brucei brucei), sequence (P07378 whole entry, looked up): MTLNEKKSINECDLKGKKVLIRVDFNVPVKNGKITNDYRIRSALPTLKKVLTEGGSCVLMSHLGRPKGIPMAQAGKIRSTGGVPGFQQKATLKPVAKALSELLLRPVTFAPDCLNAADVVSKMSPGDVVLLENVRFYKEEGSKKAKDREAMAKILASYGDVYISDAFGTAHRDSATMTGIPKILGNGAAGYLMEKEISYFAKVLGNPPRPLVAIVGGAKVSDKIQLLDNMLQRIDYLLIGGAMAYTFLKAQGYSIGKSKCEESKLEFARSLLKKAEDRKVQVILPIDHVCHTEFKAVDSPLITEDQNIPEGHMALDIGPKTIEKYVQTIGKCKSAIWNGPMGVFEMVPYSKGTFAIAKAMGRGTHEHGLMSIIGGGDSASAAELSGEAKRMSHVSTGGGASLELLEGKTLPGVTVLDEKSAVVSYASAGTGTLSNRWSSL
In short: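 Inhibition of the enzyme is judged by a Kinase-Glo Plus luminescent signal following a one-hour incubation at room temperature. Because 1,3-BPG is unstable, it is made in situ by GAPDH at 100nM final; no-PGK wells define the baseline.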

[3] = target: phosphoglycerate mutase (Leishmania major) (UniProt Q4Q090); experiment: qHTS Validation Assay to Find Inhibitors of Phosphoglycerate Mutase (AID 504548); conditions: Potency: inhibition qHTS;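 further: end-point luminescence from Kinase-GloPlus after the PGAM reaction; series mostly up to about 58 µM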
phosphoglycerate mutase (Leishmania major), sequence (Q4Q090 1-553): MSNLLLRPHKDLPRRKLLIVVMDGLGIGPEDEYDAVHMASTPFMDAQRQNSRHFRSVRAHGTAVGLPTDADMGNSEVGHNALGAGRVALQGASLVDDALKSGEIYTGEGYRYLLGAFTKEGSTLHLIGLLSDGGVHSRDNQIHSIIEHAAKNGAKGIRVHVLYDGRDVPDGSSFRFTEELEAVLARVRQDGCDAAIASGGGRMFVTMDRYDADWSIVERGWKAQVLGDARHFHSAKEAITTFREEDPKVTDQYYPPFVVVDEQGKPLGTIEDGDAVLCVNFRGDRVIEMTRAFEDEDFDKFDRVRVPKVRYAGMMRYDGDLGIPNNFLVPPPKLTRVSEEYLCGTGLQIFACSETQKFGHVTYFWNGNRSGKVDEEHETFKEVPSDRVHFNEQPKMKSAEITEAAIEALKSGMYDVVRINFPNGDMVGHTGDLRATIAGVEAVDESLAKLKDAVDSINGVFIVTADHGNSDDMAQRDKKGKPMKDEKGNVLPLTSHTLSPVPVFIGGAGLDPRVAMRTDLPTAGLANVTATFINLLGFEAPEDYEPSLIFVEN
In short: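 L. major PGAM (1.25nM final) was added to substrate buffer and pinned compound, incubated 45 minutes at room temperature, then Kinase-GloPlus added; luminescence read after 10 minutes. Buffer: 100 mM TEA pH 7.6, 5 mM MgCl2, 0.01% Tween-20.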

[4] = Inducers of the Endoplasmic Reticulum Stress Response (ERSR) in human glioma: Validation (AID 504836)
In short: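 ERSR induction read as luciferase luminescence (Bright-Glo, 10 min at room temperature) in stably transfected human U87-MG glioma cells exposed to compounds for 16 h, using GRP78 as sensor.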

[5] = target: Ubiquitin carboxyl-terminal hydrolase 1 (Homo sapiens) (UniProt O94782); experiment: Inhibitors of USP1/UAF1: Pilot qHTS (AID 504865); further: nearly all actives have a fitted effect of over 35% in size; further: potency means the concentration at half of the fitted maximal effect
Ubiquitin carboxyl-terminal hydrolase 1 (Homo sapiens), sequence (O94782 whole entry, looked up): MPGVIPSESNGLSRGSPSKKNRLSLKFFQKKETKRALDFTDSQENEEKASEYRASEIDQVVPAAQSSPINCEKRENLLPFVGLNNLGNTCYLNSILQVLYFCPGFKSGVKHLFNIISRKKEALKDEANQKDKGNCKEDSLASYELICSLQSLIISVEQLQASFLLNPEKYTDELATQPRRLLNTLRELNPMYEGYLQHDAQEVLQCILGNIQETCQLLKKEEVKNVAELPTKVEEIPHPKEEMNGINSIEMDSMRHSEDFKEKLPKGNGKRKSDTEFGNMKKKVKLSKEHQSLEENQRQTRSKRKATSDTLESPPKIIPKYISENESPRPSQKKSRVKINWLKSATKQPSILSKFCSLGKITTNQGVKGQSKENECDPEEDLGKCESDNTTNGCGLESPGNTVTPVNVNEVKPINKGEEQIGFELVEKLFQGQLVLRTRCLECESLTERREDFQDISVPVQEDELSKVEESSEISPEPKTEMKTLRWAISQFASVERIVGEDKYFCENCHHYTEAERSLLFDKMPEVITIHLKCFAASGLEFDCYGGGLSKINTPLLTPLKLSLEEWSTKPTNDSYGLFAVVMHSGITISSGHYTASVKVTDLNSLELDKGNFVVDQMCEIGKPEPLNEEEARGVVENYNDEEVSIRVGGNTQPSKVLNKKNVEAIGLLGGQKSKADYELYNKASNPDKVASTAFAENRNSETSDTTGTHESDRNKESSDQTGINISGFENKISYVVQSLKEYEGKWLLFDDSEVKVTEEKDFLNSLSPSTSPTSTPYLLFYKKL
In short: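 USP1/UAF1 complex at 1 nM preincubated 15 min at room temperature with compound, then Ub-Rho substrate added at 150 nM final. Fluorescence (480/540 nm) read kinetically in 50 mM HEPES pH 7.8, 0.5 mM EDTA, 1 mM TCEP, 0.1 mg/ml BSA, 0.01% Tween-20.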

[6] = qHTS for Inhibitors of ATXN expression: Validation of Cytotoxic Assay (AID 588349)
In short: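 HEK293 cells were dosed with titrated compounds for 72 hr at 37 degrees C. Viability was read by CellTiter Glo luminescence, with intracellular ATP as the marker of cell survival.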

[7] = qHTS for Inhibitors of ATXN expression: Validation (AID 588378); further: series mostly up to about 57 µM; nearly all actives have a fitted effect of over 75% in size
In short: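 HEK293 cells carrying ATXN2-firefly luciferase reporter, treated with compound 24 h at 37 °C. Viability read first by CellTiter-Fluor (405/525 nm), then reporter expression by Bright-Glo luminescence; controls were a known ATXN2 expression inhibitor and a luciferase inhibitor.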

Measured: Potency

N[C@@]1(C(=O)O)CC[C@@H](C(=O)O)C1
inactive: all assays above

NCCCP(=O)(O)O
inactive: all assays above

COc1cc(CC(C)N)c(OC)cc1I (centres undefined)
not listed: [6] | [7]
inactive: all other assays above

C[C@@H]1O[C@@H](O[C@H]2C[C@@H](O)[C@]3(CO)[C@@H]4C(CC[C@]3(O)C2)[C@@]2(O)CC[C@H]([C@@H]3COC(=O)C3)[C@@]2(C)C[C@H]4O)[C@H](O)[C@H](O)[C@H]1O (some centres undefined)
not listed: [6] | [7]
inactive: all other assays above

Oc1ccc2c3c1O[C@H]1c4oc5ccccc5c4C[C@@]4(O)C(C2)N(CC2CC2)CCC314 (some centres undefined)
inactive: [1] | [2] | [3] | [4]

CC(C)(C)c1o[nH]c(=O)c1CC(N)C(=O)O (centres undefined)
not listed: [7]
inactive: all other assays above

O=S1(=O)N(CCN2CC=C(c3c[nH]c4cc(F)ccc34)CC2)c2cccc3c2N1CCC3
not listed: [6] | [7]
inactive: all other assays above

Cc1o[nH]c(=O)c1CC(N)C(=O)O (centres undefined)
inactive: all assays above

C#CCN[C@H](C)Cc1ccccc1
not listed: [7]
inactive: all other assays above

Clc1cc(I)cc(Cl)c1NC1=NCCN1
inactive: all assays above

C[N+](C)(C)CC#CCOC(=O)Nc1cccc(Cl)c1
inactive: all assays above

N[C@@H](CCl)C(=O)O
not listed: [7]
inactive: all other assays above

C[Se]C[C@H](N)C(=O)O
not listed: [7]
inactive: all other assays above

COc1ccc2[nH]c3c(c2c1)CCNC3
not listed: [7]
inactive: all other assays above

NC(N)=Nc1ccc2[nH]c3c(c2c1)C[C@@]1(O)[C@H]2Cc4ccc(O)c5c4[C@@]1(CCN2CC1CC1)[C@H]3O5
active: [5] 79.4 µM
inactive: [1] | [2] | [3] | [4]

OCc1cnc[nH]1
not listed: [7]
inactive: all other assays above

O=[N+]([O-])c1ccc2nc(N3CCNCC3)ccc2c1
not listed: [6] | [7]
inactive: all other assays above

CCNC(=O)[C@H]1O[C@@H](n2cnc3c(N)ncnc32)[C@H](O)[C@@H]1O
inactive: all assays above

CCN(CCCl)Cc1ccccc1Br
inactive: all assays above

COC(=O)N1CCN(C(=O)Cc2ccc(Cl)c(Cl)c2)C(CN2CCCC2)C1 (centres undefined)
not listed: [6] | [7]
inactive: all other assays above

Nc1ccc(CCN2CCN(c3cccc(C(F)(F)F)c3)CC2)cc1
not listed: [7]
inactive: all other assays above

NCC(O)c1cc(O)c(O)cc1F (centres undefined)
active: [2] 21.3 µM
not listed: [7]
inactive: all other assays above

CCCN1CC[C@@H]2c3cc(O)ccc3CC[C@@H]21
not listed: [7]
inactive: all other assays above

NC(=O)c1cc(N2CC2)c([N+](=O)[O-])cc1[N+](=O)[O-]
not listed: [7]
inactive: all other assays above

COc1ccc2c(c1)C13CCCCC1C(C2)N(C)CC3 (centres undefined)
not listed: [7]
inactive: all other assays above

CCCCCCC(C)(C)c1ccc([C@@H]2C[C@H](O)CC[C@H]2CCCO)c(O)c1
inactive: [1] | [2] | [3] | [4]

CCCN(CCC)[C@H]1CCc2c(F)ccc(O)c2C1
inactive: all assays above

COc1ccc2[nH]cc(CCN)c2c1
inactive: all assays above

c1ccc2c(N3CCNCC3)cccc2c1
not listed: [7]
inactive: all other assays above

C[C@H](N)Cc1cccc(C(F)(F)F)c1
inactive: all assays above

N[C@@H](Cn1ccc(=O)[nH]c1=O)C(=O)O
not listed: [7]
inactive: all other assays above

CCOC(=O)c1ncn2c1[C@@H]1CCCN1C(=O)c1cc(OC)ccc1-2
inactive: all assays above

CCCN(CCC)CCc1ccc(O)c(O)c1
not listed: [7]
inactive: all other assays above
